From the OligoGym collection

These sequences were tested against CEP55 (assay: pooled miR-30 sensor sort-seq; sequence = guide strand). Settings: shRNA.
Note: reference of the scale not given here.

Sequence | sensor-assay potency score (higher = more potent)
TTTATTGATGAGTTGAAGCAGT | -0.0395
TTTTCTTCGAAATTCACTCAGT | 0.403
TTTATGCCTATCATCTTCCAGA | -0.706
TAGTAGTCTCAGTAGACGCTGC | -0.26
TTCTTCTTGCTGCTTTAGCAGA | -1.21

Each sequence was assayed against CETN1 in the same assay as above. Settings: shRNA.

Sequence | sensor-assay potency score (higher = more potent)
TCTTCTTTGGTGTCCTTCTCGG | -0.36
TCATTGAAGCTGATCTTCCCCG | -0.662
TTCAGGATTTCTTCTTTGGTGT | -0.547
ATTGAAGCTGATCTTCCCCGTG | -0.49
TTTCTCTTTTGGCCGGTGGAGG | -1.52
TTCTCGGACATCTTCTGCGTCA | -0.598
TTCCCGAACTTCTTGCTTCTGA | 0.00399
AACTTCTTGCTTCTGATCCTCA | -0.468
TTTTGAACGAGATCTTCCCGGT | 0.317
ATCAGCTTCGTCGATCATCTCC | -0.374
TTGAAGCTGATCTTCCCCGTGC | 0.267
TTTGGTGTCCTTCTCGGACATC | -1.04
TATTGAACTAGAGATATGGAAA | -1.01
TTGCTTCTGATCCTCAGTGAGC | -1.03
TCTTGCTTCTGATCCTCAGTGA | 0.681
ATCCCGATCAGCTTCGTCGATC | -1.43
TTCTTCTTTGGTGTCCTTCTCG | 0.166
AGCTTCGTCGATCATCTCCTGC | -1.15
TTCGTCGATCATCTCCTGCAGC | -0.572
TCATCGTCATCAAAGAGCCTGA | -0.321
TTAGGTGCCACCTTTCTCTTTT | 0.187
TAGATCTAGACAAATTATGGGG | -0.0246
TTTTTGAACGAGATCTTCCCGG | 0.117
TTCGCGTCGATGGTCCCACTTC | -0.957

What follows are sequences tested against CFHR1 in the same assay as above. Settings: shRNA.

Sequence | sensor-assay potency score (higher = more potent)
TAATTTGCACAGTATCACCTTC | 0.283
TACTCATCTGTCTCGACAGTAT | -0.805
TTTCCCGTAGAATCTTTGCATT | -1.19
TTTACACACAAATTCAGCTGAT | 0.481
TTACACACAAATTCAGCTGATT | -0.226
TCTGTCTCGACAGTATATGAGC | -1.41
TGAAATTAAGAACTGATTTAAT | -1.22
TATATGAGCATTTTGTACTGTG | 0.209
TTAAGAACTGATTTAATACTAA | -0.326
TTGCACAGTATCACCTTCCAGA | -0.325
